Source: PubChem BioAssay AID1159580 (chemical genetic matrix, 2015)
Several values for one entry are separate records, joined by “and”; a condition that tells them apart may be missing. Equal values may be shown once. Screen size: about 5,500 compounds; about 2,000 (36%) were called active. About 18% were inconclusive and are not listed. Cut-off read from the data, not from the text of the source: active = normalized growth mostly below about 0.91 (no sharp cut-off); inconclusive = no clear call, values can overlap the other calls; inactive = mostly above about 0.92. This is one part of the list.

Assay: chemical genetic growth profiling, strain panel (AID 1159580);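 note: tested at 20 µM; growth read once vehicle control cultures reached saturation at 30 °C; 1 = growth at the plate median or of vehicle wells; lower values mean less growth of the strain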
Conditions: S. cerevisiae deletion strains, growth OD

Measured: normalized growth

Nc1nc(N)c2nc(CNc3ccc(C(=O)NC(CCC(=O)O)C(=O)O)cc3)cnc2n1 (stereo not given)
active: locus YBR021W, strain FUR4, hits give low values 1.2 [resistant]
inactive: locus YAL013W, strain DEP1, hits give low values 1.03 | locus YAL021C, strain ccr4, hits give low values 0.925 | locus YAL026C, strain drs2, hits give low values 0.991 | locus YAL030W, strain snc1, hits give low values 0.989 | locus YAL040C, strain CLN3, hits give low values 0.994 | locus YBL061C, strain skt5, hits give low values 1 | locus YBR009C, strain hhf1, hits give low values 0.991 | locus YBR023C, strain chs3, hits give low values 0.995 | locus YBR171W, strain sec66, hits give low values 1.01 | locus YBR229C, strain ROT2, hits give low values 1 | locus YBR231C, strain swc5, hits give low values 1.01 | locus YBR279W, strain paf1, hits give low values 1 | locus YCL011C, strain gbp2, hits give low values 0.983 | locus YCL016C, strain dcc1, hits give low values 0.975 | locus YCL029C, strain bik1, hits give low values 0.977 | locus YCL069W, strain vba3, hits give low values 0.996 | locus YCR088W, strain abp1, hits give low values 0.996 | locus YDL005C, strain med2, hits give low values 0.996 | locus YDL035C, strain GPR1, hits give low values 1.03 | locus YDL040C, strain nat1, hits give low values 1 | locus YDL074C, strain BRE1, hits give low values 0.993 | locus YDL101C, strain DUN1, hits give low values 0.996 | locus YDL134C, strain PPH21, hits give low values 1.02 | locus YDL185W, strain tfp1, hits give low values 0.961 | locus YDL192W, strain arf1, hits give low values 1 | locus YDR001C, strain nth1, hits give low values 0.987 | locus YDR069C, strain doa4, hits give low values 0.985 | locus YDR101C, strain arx1, hits give low values 0.982 | locus YDR137W, strain rgp1, hits give low values 0.985 | locus YDR150W, strain NUM1, hits give low values 1 | locus YDR159W, strain sac3, hits give low values 1.05 | locus YDR162C, strain NBP2, hits give low values 0.993 | locus YDR195W, strain ref2 0.961 | locus YDR297W, strain sur2, hits give low values 1 | locus YDR318W, strain mcm21, hits give low values 1 | locus YDR334W, strain swr1, hits give low values 0.985 | locus YDR335W, strain msn5, hits give low values 0.977 | locus YDR363W, strain ESC2, hits give low values 1 | locus YDR388W, hits give low values 0.994 | locus YDR392W, strain spt3, hits give low values 0.94 | locus YDR502C, strain sam2, hits give low values 1 | locus YEL003W, strain gim4, hits give low values 1 | locus YEL037C, strain rad23, hits give low values 0.989 | locus YEL061C, strain CIN8 (second series), hits give low values 0.996 | locus YEL061C, strain CIN8, hits give low values 0.994 | locus YER002W, strain NOP16, hits give low values 0.993 | locus YER015W, strain faa2, hits give low values 0.994 | locus YER016W, strain bim1, hits give low values 0.998 | locus YER110C, hits give low values 0.981 | locus YER111C, strain swi4, hits give low values 0.995 | locus YER155C, strain BEM2 (second series), hits give low values 1.05 | locus YER155C, strain BEM2, hits give low values 0.987 | locus YER167W, strain BCK2, hits give low values 1 | locus YFR010W, strain ubp6, hits give low values 0.982 | locus YGL078C, strain dbp3, hits give low values 0.999 | locus YGL086W, strain mad1, hits give low values 0.994 | locus YGL167C, strain pmr1, hits give low values 0.974 | locus YGL173C, strain kem1, hits give low values 1.01 | locus YGL227W, strain vid30, hits give low values 1 | locus YGL240W, strain doc1, hits give low values 1.03 | locus YGL248W, strain PDE1, hits give low values 1 | locus YGL253W, strain hxk2, hits give low values 1.01 | locus YGR078C, strain PAC10, hits give low values 1.02 and 0.965 | locus YGR135W, strain pre9, hits give low values 0.998 | locus YGR252W, strain gcn5, hits give low values 1.14 | locus YHR013C, strain ard1, hits give low values 0.971 | locus YHR027C, strain rpn1, hits give low values 0.982 | locus YHR030C, strain SLT2, hits give low values 0.99 | locus YHR079C, strain IRE1 (second series), hits give low values 0.978 | locus YHR094C, strain hxt1, hits give low values 0.991 | locus YHR129C, strain ARP1, hits give low values 1 | locus YHR142W, strain chs7, hits give low values 0.965 | locus YHR200W, strain rpn10, hits give low values 0.992 | locus YIL066C, strain RNR3, hits give low values 1 | locus YIL073C, strain SPO22, hits give low values 0.946 | locus YIL125W, strain kgd1, hits give low values 0.993 | locus YIR030C, strain dcg1, hits give low values 0.988 | locus YJL092W, strain hpr5, hits give low values 0.983 | locus YJL095W, strain BCK1 (second series), hits give low values 0.985 | locus YJL095W, strain BCK1, hits give low values 0.984 | locus YJL115W, strain asf1, hits give low values 0.962 | locus YJL129C, strain trk1, hits give low values 0.998 | locus YJL134W, strain LCB3, hits give low values 0.988 | locus YJL154C, strain vps35, hits give low values 0.99 | locus YJL164C, strain tpk1, hits give low values 0.964 | locus YJL166W, strain qcr8, hits give low values 1.02 | locus YJL168C, strain set2, hits give low values 0.998 | locus YJL187C, strain SWE1 (second series), hits give low values 0.992 | locus YJR043C, strain POL32, hits give low values 1.04
